Data: PubChem BioAssay
Unmarked numbers belong to inactive results.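 How the source made its calls: active means viability at or below 10% of carrier control in both of two separate runs; inconclusive means viability at or below 10% in only one of the two runs; inactive means the rest.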

Assay: reduced viability of SK-BR-3 breast cancer cells – cell-based, 24 h, human, pilot screen (AID 572);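 further: compound exposure lasted between 18 and 24 h rather than exactly 24 h; 100% = carrier-treated control wells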
Conditions: SK-BR-3 viability, CellTiter-Glo luminescence, at 10 µM, stronger effect = lower value

Structure (SMILES)	viability [%]
CCc1nnc(NC(=O)c2ccc(COc3ccc(C)cc3)o2)s1	104
CC(C)Cn1c(CN2CCN(c3ccccc3F)CC2)nc2c1c(=O)[nH]c(=O)n2C	93
O=C(CN(c1ccc(F)cc1)S(=O)(=O)c1ccc2c(c1)OCCO2)Nc1ccc2c(c1)OCO2	83
CC1(C)Cc2noc(N)c2C(C)(C)N1O	121
COC(=O)CCn1nnc(-c2cccs2)n1	99.5
CCOc1ccc(N(C(C)=O)C2C=CS(=O)(=O)C2)cc1 (stereo unspecified)	91.5
CS(=O)(=O)N1CCCC(C(=O)NCCCN2CCC(Cc3ccccc3)CC2)C1 (stereo unspecified)	108
Cn1c(=O)cc(OCC(=O)NCCCN2CCN(c3cccc(Cl)c3)CC2)c2ccccc21	85.5
CCC(C)NC(=O)c1ccccc1NC(=O)C(C)N(c1ccccc1)S(C)(=O)=O (stereo unspecified)	93
COc1ccc2nc3oc(C(=O)NC4CCN(Cc5ccccc5)CC4)cc3cc2c1	76.5
Cc1c(Cl)cccc1N1C(=O)c2ccccc2C1=O	89.5
O=C(NC1CCCC1)C(c1ccco1)N(Cc1ccccc1)C(=O)c1csnn1 (stereo unspecified)	88.5
O=C(O)Cn1cc(C(=O)c2ccco2)c2ccccc21	95
CC(C)(C)Cc1nc(-c2ccccn2)no1	95.5
COCC(=O)N(Cc1ccc(OC)cc1)Cc1nc2ccccc2c(=O)[nH]1	126
CCCN1C(=O)SC(CC(=O)Nc2ccc(Br)cc2)C1=O (stereo unspecified)	105
